# Measurements as given in PubChem BioAssay (NCI).
# Several values for one entry are separate records, joined by “and”; a condition that tells them apart may be missing. Equal entries are not always repeated. About 83,000 compounds went through this panel and 20% of them were active in at least one assay; those are over-represented in the sample as a whole.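 The test compound was applied at a single concentration to cells in 96-well plates for 48 hours, and percent growth was recorded.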 Unmarked numbers belong to inactive results. Activity calls are given as the source filed them. Rule for the calls: active = growth percent below 10; inactive = the rest.
# System: HL-60(TB) leukemia
# Experiment: NCI-60 one-dose screen, 48 h (100 = growth as untreated, 0 = no growth, -100 = all killed)
# Conditions: 10 µM unless noted
row,SMILES,growth
1,O=C1C=CC(=CC=C2N(Cc3ccc4ccccc4c3)c3ccccc3N2Cc2ccc3ccccc3c2)C=C1,-26.5% (active) and -21.5% (active)
2,Cc1ccc2nc(COc3ccc(C(=O)NNC(=S)NC(=O)c4ccccc4)cc3)[nH]c2c1,70.7%
3,CN(C)c1nc(NCCNS(=O)(=O)c2ccc(C3=Nc4c(N)nc(N)nc4NC(c4ccccc4)C3)cc2)nc(Nc2ccc(F)cc2)n1 (configuration not stated),-6.76% (active)
4,Cn1cc(-c2nc(N)nnc2-c2c[nH]c3ccc(Br)cc23)c2cc(Br)cnc21,-35.8% (active)
5,COc1ccc(/C=C/c2nc3ccccc3n3c(-c4ccc(Cl)cc4)nnc23)cc1,71.8%
6,CCN1CCN(Cc2ccc(NC(=O)c3cccc(-n4cc(-c5ccc(NC(C)=O)nc5)nn4)c3)cc2C(F)(F)F)CC1,65.4%
7,CCN(CC)c1ccnc(CNCCSC(c2ccccc2)(c2ccccc2)c2ccc(C)cc2)c1,-52.3% (active)
8,O=c1cc(-c2ccccc2)oc2cc(OCCCC[P+](c3ccccc3)(c3ccccc3)c3ccccc3)cc(O)c12,-51.5% (active)
9,CC1=C(C(=O)c2ccccc2)C(c2ccc(-n3cncn3)cc2)n2c(nc3ccccc32)N1 (configuration not stated),86.9%
10,COc1sc(/C=N/NC(=O)c2[nH]c3ccc(Br)cc3c2-c2ccccc2)cc1Br,-37.7% (active)
11,COc1c(B(O)O)cc(F)cc1-c1nc2ccc3[nH]ncc3c2c2c1COCC2,22.5%
12,CC1CN(c2oc(-c3ccc([N+](=O)[O-])cc3)nc2C#N)CC(C)O1 (configuration not stated),95%
